Bioassay records (PubChem)
AGP1 TOR yeast – alters AGP1-GFP fluorescence in TOR pathway yeast screen; hit rate 0.02% among 320,000; GFP response vs DMSO, % at 10 µM; S. cerevisiae AGP1-GFP multiplex flow cytometry, 3 h; GFP as percent of DMSO wells;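 active = GFP response relative to DMSO above a set limit, near screen average plus 3 SD, cut at about 150% in these data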;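 note: median GFP channel fluorescence of the gated AGP1 strain per well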
CIT2 TOR yeast – yeast TOR pathway CIT2-GFP modulation; S. cerevisiae CIT2-GFP strain, flow cytometry, 3 h; 100 means same as DMSO wells; GFP response vs DMSO, % at 10 µM; hit rate 0.065% among 320,000; AID 2029;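 active = GFP response relative to DMSO above a set limit, near the screen mean plus 3 SD, cut at about 150% in these data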;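 note: ratio of well median GFP fluorescence to mean of DMSO wells on the plate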
MEP2 TOR yeast – yeast TOR pathway MEP2-GFP modulation; S. cerevisiae MEP2-GFP strain, flow cytometry GFP, 3 h; 100% = DMSO control level; GFP response vs DMSO, % at 10 µM; hit rate 0.51% among 330,000; AID 2016;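 active = GFP response versus DMSO above a set limit, roughly screen mean plus 3 SD, cut at about 180% in these data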;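 note: median GFP fluorescence of the barcode-gated MEP2-GFP cells per well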
RPL19A TOR yeast – yeast TOR pathway RPL19A-GFP modulation; percent response vs DMSO, % at 10 µM; AID 2025; S. cerevisiae RPL19A-GFP strain, flow cytometry, 3 h; hits give low values; hit rate 0.3% among 330,000;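 active = percent response vs DMSO below 50%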;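 note: median channel GFP fluorescence of the barcoded RPL19A-GFP strain; lower means less RPL19A-GFP as with rapamycin TOR inhibition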
LAP4-GFP MLPCN – yeast TOR pathway LAP4-GFP modulation; S. cerevisiae LAP4-GFP multiplex, flow cytometry GFP, 3 h; median GFP as percent of DMSO wells; GFP response vs DMSO, % at 10 µM; hit rate 0.34% among 320,000; AID 2023;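 active = GFP response vs DMSO above a set limit, about the screen mean plus 3 SD, cut at about 150% in these data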
LAP4 cherry2 – reconfirmed LAP4-GFP TOR pathway modulator in yeast | shares compounds with LAP4-GFP MLPCN | S. cerevisiae LAP4-GFP strain, flow cytometry GFP, 3 h | GFP response vs DMSO, % at 10 µM | hit rate 20% among 590 | AID 2621;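 active = GFP signal as percent of the solvent control above about 150%, meaning raised reporter expression, limit read from the data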
MEP2-GFP pick2 – yeast MEP2-GFP modulation, second cherry pick | shares compounds with LAP4-GFP MLPCN | S. cerevisiae MEP2-GFP strain, flow cytometry GFP, 3 h | GFP response vs DMSO, % at 10 µM | hit rate 10% among 590;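 active = GFP signal above 150% of the solvent control wells, that is a rise of more than half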;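 note: median channel GFP fluorescence of all gated yeast cells per well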
RPL19A GFP CP2 – second confirmation of modulators of TOR reporter RPL19A-GFP in yeast. shares compounds with LAP4-GFP MLPCN. S. cerevisiae RPL19A-GFP strain, flow cytometry GFP, 3 h; hits give low values; 100% means same as DMSO wells. GFP response vs DMSO, % at 10 µM. hit rate 3% among 590. AID 2623;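 active = under 65% GFP response relative to DMSO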;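 note: median GFP channel fluorescence per well over the all cells gate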
CIT2 GFP CP2 – second confirmation of modulators of TOR reporter CIT2-GFP in yeast. shares compounds with LAP4-GFP MLPCN. S. cerevisiae CIT2-GFP strain, flow cytometry GFP, 3 h; DMSO control wells read 100%. GFP response vs DMSO, % at 10 µM. hit rate 8% among 590;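 active = GFP response vs DMSO above about 150%, limit read from the data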;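 note: median green fluorescence per well over all gated yeast cells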
AGP1 GFP CP2 – reconfirmed modulator of AGP1-GFP TOR reporter in yeast | shares compounds with LAP4-GFP MLPCN | S. cerevisiae AGP1-GFP strain, flow cytometry GFP, 3 h | percent response vs DMSO, % at 10 µM | 590 tested, under 10 active;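 active = over 150 percent of DMSO response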;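 note: median GFP channel fluorescence over all cells without mother daughter split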
s288c autofluor – counter-screen for compound autofluorescence in yeast s288c cells; shares compounds with LAP4-GFP MLPCN; S. cerevisiae s288c, 520 nm autofluorescence, flow cytometry, 3 h; hits give high values; zero means same as solvent-only cells; fluorescence change (kMESF span) at 33 µM; 610 tested, under 10 active; AID 2757;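 active = fluorescence span over the dose series, or activity score, above about 33, limit read from the data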
Hits are given with their value; 0 = inactive; - = not tested or not shown. Hits are enriched below; roughly 0.93% of the tested compounds scored in any of these assays.

SMILES | AGP1 TOR yeast | CIT2 TOR yeast | MEP2 TOR yeast | RPL19A TOR yeast | LAP4-GFP MLPCN | LAP4 cherry2 | MEP2-GFP pick2 | RPL19A GFP CP2 | CIT2 GFP CP2 | AGP1 GFP CP2 | s288c autofluor
OC(CNCCC1C=Nc2ccccc21)Cn1c2ccc(Cl)cc2c2cc(Cl)ccc21 (centres undefined) | 0 | 0 | 0 | 0 | 0 | - | - | - | - | - | -
O=C1NC(=Nc2ccccc2)SC1(CO)CO | 0 | 0 | 0 | 0 | 0 | - | - | - | - | - | -
Cc1ccnc2c1ccc1c(C)ccnc12 | 0 | 0 | 0 | 0 | 166.1 | 0 | 0 | 0 | 0 | 0 | -
C#CCOCCOCCOCCNc1nc(N2CCN(C(=O)CCCCCCCCCCNC(=O)[C@H]([C@@H](C)CC)n3cc(CCCCCN)nn3)CC2)nc(N2CCN(C(=O)CCCCCCCCCCNC(=O)[C@H]([C@@H](C)CC)n3cc(CCCCN=C(N)N)nn3)CC2)n1 | 0 | 0 | 0 | 0 | 0 | - | - | - | - | - | -
CC[C@]1(c2ccccc2C)ON(c2ccccc2C(F)(F)F)C1=O | 0 | 0 | 0 | 0 | 0 | 0 | 0 | 0 | 0 | 0 | 0
Cc1cc(Cl)ccc1N(CC(=O)NCCSCc1ccco1)S(C)(=O)=O | 0 | 0 | 0 | 0 | 0 | 0 | 0 | 0 | 0 | 0 | -
COCCCNC(=O)c1cc2c(=O)n3cccc(C)c3nc2n(C(C)C)c1=N | 0 | 0 | 0 | 0 | 0 | 0 | 0 | 0 | 0 | 0 | -
COc1cccc(/C=C2\C(=O)N(c3cccc(C)c3)C(=O)c3ccccc32)c1 | 0 | 0 | 0 | 0 | 154.4 | - | - | - | - | - | 0
Cc1cc(-c2csc(NC(=O)c3ccc(=O)[nH]c3)n2)c(C)n1Cc1ccco1 | 0 | 0 | 0 | 0 | 152.1 | 0 | 0 | 0 | 0 | 0 | -
COCCCNC(=O)c1cc2c(-c3ccc(Cl)cc3)nn(C)c2s1 | 0 | 0 | 0 | 0 | 0 | - | - | - | - | - | -
COc1ccc(C(=O)NN=C2CCCC2)cc1 | 0 | 0 | 0 | 0 | 0 | - | - | - | - | - | -
COc1cc(/C=C2/C(=O)c3cccc([N+](=O)[O-])c3C2=O)c(Br)cc1O | 0 | 0 | 0 | 0 | 0 | 0 | 0 | 0 | 0 | 0 | 0
O=C(c1ccc(=O)[nH]c1)N1CCCc2ccccc21 | 0 | 0 | 0 | 0 | 0 | - | - | - | - | - | -
CSc1nc2n(n1)C(C)C1=C(CCCC1=O)N2 (centres undefined) | 0 | 0 | 0 | 0 | 0 | - | - | - | - | - | -
